In PubChem BioAssay AID1053180 (Broad Institute, 2014):
“And” between values parts separate entries of the source, which are not always exact repeats. Equal entries are not always repeated. The campaign covered roughly 9,600 compounds. About 20 (0.2%) were called active. This is one part of a sample in which actives are shown more often than they occur.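 Rule for the calls: active = highest normalized replicate activity of 15 or more, or at least half the replicates reach 15 or more; inactive = neither condition met.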 The source holds several records for some structures; these can differ, active in one and inactive in another.

test: activators of Pax4 gene expression, primary screen, RT-PCR, mouse alpha TC1 cells, single point (AID 1053180); details: Pax4 mRNA qPCR, 6 days, at 10 µM, stronger effect = higher value, 100% = Pax4 plasmid added at qPCR;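 note: Pax4 Ct normalized to GAPDH with activation seen as lower delta delta Ct; plate controls were plate neutral control wells for no effect and Pax4 plasmid positive control for full effect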

| Compound | activation |
| --- | --- |
| CO[C@H]1CN(C)C(=O)c2cc(NC(=O)C3CCOCC3)ccc2OC[C@H](C)NC[C@@H]1C | 0.0005% (inactive) |
| C[C@H](NC(=O)C[C@@H]1C=C[C@H](NC(=O)c2cccnc2)[C@@H](CO)O1)c1ccccc1 | 0.001% (inactive) |
| CN1C(=O)c2cc(NC(=O)c3cscn3)ccc2OC[C@H]2O[C@H](CC(=O)NCc3ccc(Cl)c(Cl)c3)CC[C@@H]21 | 0.0025% (inactive) |
| O=C1CN(S(=O)(=O)c2cccc(F)c2)C[C@@H]2[C@@H](c3ccc(C4=CCCC4)cc3)[C@H](CO)N12 | 0.006% (inactive) |
| N#C[C@H]1[C@@H](c2ccccc2-c2cccc(F)c2)[C@H](CO)N1C(=O)CN1CCOCC1 | 0.006% (inactive) |
| Fc1ccc(-c2ccc(C3[C@@H]4CN(Cc5ccccc5)C[C@H]3N4)cc2)cc1 (stereo partly drawn) | 1.66% (inactive) and 0.0585% (inactive) |
| COc1ccc2c3c(n(C)c2c1)[C@H](CO)N(S(=O)(=O)c1ccc(C)cc1)CC31CCN(C)CC1 | 0.052% (inactive) |
| O=C1CNC[C@@H]2[C@H](c3ccc(-c4ccccc4F)cc3)[C@@H](CO)N12 | 0% (inactive) |
| COCC(=O)Nc1ccc2c(c1)[C@H]1C[C@@H](CC(=O)N[C@@H](C)c3ccccc3)O[C@@H](CO)[C@H]1O2 | 0.004% (inactive) |
| C[C@H](CO)N1C[C@H](C)[C@@H](CN(C)Cc2ccc(Oc3ccccc3)cc2)Oc2c(NC(=O)CCC(F)(F)F)cccc2C1=O | 0.039% (inactive) |
| Cc1nc(N2[C@@H](C#N)[C@@H](c3ccccc3)[C@@H]2CO)sc1C | 0.0005% (inactive) |
| N#C[C@@H]1N[C@@H](CO)[C@@H]1c1ccc(C#CC2CCCCC2)cc1 | 0.001% (inactive) |
| O=C(Nc1ccccc1)N1CC(=O)N2[C@@H](CO)[C@H](c3ccc(C#CC4CCCCC4)cc3)[C@@H]2C1 | 0% (inactive) |
| O=C(Cc1ccccc1)N1CC[C@@H]2[C@@H](CO)Nc3ccc(C#Cc4cccc(F)c4)cc3[C@@H]21 | 0.0035% (inactive) |
| C[C@@H]1CN([C@@H](C)CO)C(=O)c2ccccc2-c2ccccc2CO[C@@H]1CN(C)C(=O)NC1CCCCC1 | -0.0015% (inactive) |
| C[C@@H]1CCCCO[C@H](CN(C)C(=O)Nc2ccc3c(c2)OCO3)[C@H](C)CN([C@H](C)CO)C(=O)c2cc(NS(=O)(=O)c3ccc(F)cc3)ccc2O1 | 0.0035% (inactive) |
| CNC[C@@H]1Oc2cc(C#Cc3ccccc3OC)ccc2S(=O)(=O)N([C@H](C)CO)C[C@H]1C | 10.4% (active) |
| O=C(NCc1ccccc1)[C@H]1[C@H](CO)[C@H]2Cn3c(cccc3=O)[C@@H]1N2C(=O)Cc1ccccn1 | 0% (inactive) |
| C[C@@H]1CN([C@@H](C)CO)C(=O)Cc2cc(NC(=O)C3CCCCC3)ccc2O[C@@H]1CN(C)Cc1ccc(Cl)c(Cl)c1 | 46.5% (active) |
| Cc1noc(C)c1S(=O)(=O)N(C)C[C@H]1Oc2c(NS(=O)(=O)c3cn(C)cn3)cccc2C(=O)N([C@@H](C)CO)C[C@@H]1C | -0.005% (inactive) |
| COCC(=O)N1CC(=O)N2[C@H](CO)[C@H](c3ccc(-c4ccccc4F)cc3)[C@@H]2C1 | 0% (inactive) |

| Compound | activation |
| --- | --- |
| O=C(C1CCOCC1)N1CC(=O)N2[C@H](C1)[C@@H](c1ccc(-c3cccnc3)cc1)[C@@H]2CO | 0% (inactive) |
| CN(C)CC(=O)N1[C@H](C(=O)Nc2nccs2)[C@@H](CO)[C@@H]2Cn3c(ccc(C4=CCCCC4)c3=O)[C@@H]21 | 0% (inactive) |
| COc1ccc2c3c(n(C)c2c1)[C@@H](CO)NCC31CCN(CC2CCCCC2)CC1 | 0.027% (inactive) |
| CO[C@H](CN(C)C(=O)C1CCOCC1)[C@@H](C)CN(C(=O)Nc1ccc(C(F)(F)F)cc1)[C@@H](C)CO | 0.0085% (inactive) |
| CC(C)CN(C[C@H]1N[C@H](CO)[C@@H]1c1ccccc1)C(=O)C1CCCCC1 | 0% (inactive) |
| C[C@H](CO)N1C[C@H](C)[C@@H](CN(C)Cc2ccc(-c3ccccc3)cc2)Oc2c(NS(C)(=O)=O)cccc2C1=O | -0.001% (inactive) |
| COc1ccc(CN2[C@@H]3CN(C(=O)NC(C)C)c4ccccc4[C@@H]3[C@@H]2CO)cc1 | -0.0005% (inactive) |
| COc1ccccc1-c1ccc(C2[C@@H]3CN(Cc4cccc(F)c4)C[C@H]2N3)cc1 (stereo partly drawn) | 0.062% (inactive) |
| CO[C@@H]1CC[C@H]2CCOc3c(C#N)cccc3C(=O)N(C)CCCC(=O)N(C)C[C@H]1O2 | 0.001% (inactive) |
| C[C@H]1CN([C@@H](C)CO)C(=O)c2cccc(NC(=O)c3cnccn3)c2O[C@@H]1CN(C)C(=O)NC1CCCCC1 | 0.0055% (inactive) |
| CO[C@@H]1CN(C)C(=O)c2ccc(NC(=O)c3ccccc3F)cc2OC[C@H](C)N(C)C[C@H]1C | 0.0025% (inactive) |
| Cc1noc(C)c1S(=O)(=O)Nc1ccc2c(c1)C(=O)N([C@H](C)CO)C[C@H](C)[C@H](CN(C)Cc1ccc(C(=O)O)cc1)OCCCC[C@H](C)O2 | -0.0005% (inactive) |
| Cc1nn(C)cc1NC(=O)C[C@@H]1CC[C@@H]2[C@@H](COc3ccc(NC(=O)c4cccc(F)c4)cc3C(=O)N2C)O1 | 0.0025% (inactive) |
| CCCNC(=O)N1[C@H](CO)[C@@H](c2ccccc2-c2cccc(C)c2)[C@@H]1C#N | 0.0075% (inactive) |
| COc1cccc(-c2ccc3c(c2)O[C@H](CN(C)Cc2cccnc2)[C@H](C)CN([C@@H](C)CO)S3(=O)=O)c1 | 0.057% (inactive) |
| CO[C@H]1CN(C)C(=O)c2ccc(NC(=O)c3nc4ccccc4s3)cc2OC[C@H](C)N(Cc2cccnc2)C[C@@H]1C | 0.009% (inactive) |
| Fc1ccccc1-c1ccc(C2[C@@H]3CN(Cc4ccccn4)C[C@H]2N3)cc1 (stereo partly drawn) | 0.412% (inactive) and 0.0165% (inactive) |
| CO[C@@H](CN(C)Cc1cc(F)ccc1F)[C@H](C)CN(C(=O)Nc1ccc(C(F)(F)F)cc1)[C@H](C)CO | 0.0205% (inactive) |
| C[C@H]1CN([C@@H](C)CO)C(=O)c2cc(NS(=O)(=O)c3ccc(F)cc3)ccc2O[C@H]1CN(C)C(=O)Nc1ccccc1 | 0.002% (inactive) |
| O=C(C[C@H]1C[C@@H]2c3cc(NC(=O)NC4CCCC4)ccc3O[C@@H]2[C@@H](CO)O1)NCc1ccccc1F | 0.0035% (inactive) |
| CCS(=O)(=O)Nc1ccc2c(c1)C(=O)N(C)[C@H]1CC[C@H](CC(=O)NCCCN3CCOCC3)O[C@H]1CO2 | 0% (inactive) |

| Compound | activation |
| --- | --- |
| C[C@@H]1CCCCO[C@H](CN(C)Cc2ccncc2)[C@H](C)CN([C@@H](C)CO)C(=O)c2cc(NC(=O)Cc3ccccc3)ccc2O1 | -0.0005% (inactive) |
| C[C@H](CO)N1C[C@H](C)[C@H](CN(C)Cc2ccc3c(c2)OCO3)Oc2ccc(NS(=O)(=O)c3cn(C)cn3)cc2CC1=O | 0.004% (inactive) |
| Cc1noc(C)c1S(=O)(=O)N(C)C[C@@H]1Oc2c(NC(=O)c3ccc(-c4nccs4)cc3)cccc2C(=O)N([C@@H](C)CO)C[C@H]1C | -0.0005% (inactive) |
| O=C(NC[C@@H]1[C@@H](c2ccccc2)[C@@H](CO)N1Cc1ccccn1)C1CCCC1 | -0.003% (inactive) |
| C/C=C/c1ccc(C2[C@@H]3CN(S(=O)(=O)c4ccccc4F)C[C@H]2N3)cc1 (stereo partly drawn) | 0.01% (inactive) |
| COc1cccc(-c2ccc3c(c2)[C@@H]2[C@@H](CCN2S(=O)(=O)C2=NC(C)C=N2)[C@H](CO)N3C)c1 (stereo partly drawn) | 0.001% (inactive) |
| CCS(=O)(=O)Nc1ccc2c(c1)C(=O)N(C)[C@@H]1CC[C@H](CC(=O)NC3CCCCC3)O[C@@H]1CO2 | 0% (inactive) |
| COc1cccc(-c2cccc(-c3nc(C(=O)O)cc4c3[C@H](CCO)N(S(=O)C(C)(C)C)C4)c2)c1 (stereo partly drawn) | 0.001% (inactive) |
| CS(=O)(=O)Nc1ccc2c(c1)[C@@H]1C[C@@H](CC(=O)NCc3cc(F)ccc3F)O[C@H](CO)[C@@H]1O2 | 0.007% (inactive) |
| N#C[C@@H]1[C@@H](c2ccccc2-c2cccc(F)c2)[C@H](CO)N1C(=O)C1CC1 | 0.0185% (inactive) |
| CC(=O)N1[C@@H]2Cn3c(ccc(-c4cccnc4)c3=O)[C@H]1[C@@H](C(=O)NC1Cc3ccccc3C1)[C@@H]2CO | 0% (inactive) |
| O=C(c1ccccc1)N1CC(=O)N2[C@H](CO)[C@H](c3ccc(-c4ccccc4)cc3)[C@@H]2C1 | 0.0005% (inactive) |
| N#Cc1cccc(-c2ccc(C3[C@@H]4CNC[C@H]3N4)cc2)c1 (stereo partly drawn) | 0.0045% (inactive) |
| COc1cccc(S(=O)(=O)N[C@H]2CC[C@@H](CC(=O)NC3Cc4ccccc4C3)O[C@@H]2CO)c1 | 0.0015% (inactive) |
| O=C(NC1CCCC1)[C@@H]1[C@@H](CO)[C@@H]2Cn3c(ccc(C4=CCCCC4)c3=O)[C@H]1N2CC1CC1 | 0% (inactive) |
| C/C=C/c1ccc(C2[C@@H]3CN(C(=O)Nc4ccc(C(F)(F)F)cc4)C[C@H]2N3)cc1 (stereo partly drawn) | 32.9% (active) and 0.0565% (inactive) |
| N#C[C@@H]1[C@@H](c2ccccc2-c2ccccc2F)[C@H](CO)N1C(=O)Cc1ccccc1 | 0.001% (inactive) |
| CN1CCN(C(=O)C[C@H]2C[C@H]3c4cc(NS(C)(=O)=O)ccc4O[C@H]3[C@H](CO)O2)CC1 | 0% (inactive) |
| COc1ccc(S(=O)(=O)Nc2ccc3c(c2)CC(=O)N([C@H](C)CO)C[C@@H](C)[C@H](CN(C)Cc2ccc(C(=O)Nc4ccccc4N)cc2)O3)cc1 | 0.03% (inactive) |
| COc1ccc(S(=O)(=O)Nc2ccc3c(c2)C(=O)N([C@@H](C)CO)C[C@H](C)[C@H](CN(C)S(=O)(=O)c2ccc(Cl)cc2)OCCCC[C@H](C)O3)cc1 | 0.0535% (inactive) |
| C[C@@H]1CN([C@H](C)CO)C(=O)c2cc(NS(=O)(=O)c3ccccc3)ccc2O[C@@H](C)CCCCO[C@@H]1CN(C)C(=O)C1CCCCC1 | -0.001% (inactive) |
